High-throughput results as filed in PubChem BioAssay.
In the library only some 2.2% were active in any assay of this set; here they are far more common.
TRPM1 prom inh = reduces MITF-dependent TRPM1 promoter luciferase signal; SK-MEL-5 TRPM1 promoter luciferase, 24 h; actives 0.83% (n = 330,000); inhibition, % at 12.5 µM;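 active = mean inhibition across replicates of 60% or more, whatever share of single replicates reaches that level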
EWS-Fli block = blocks EWS/Fli oncoprotein-driven transcription; A673 NR0B1-luciferase reporter, viability-normalised; inhibition, % at 12.6 µM; actives 0.67% (n = 350,000); AID 651661;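 active = mean inhibition of at least 50% after viability correction, with every replicate also passing that limit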;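 also: firefly luciferase signal divided by Alamar Blue viability fluorescence both relative to DMSO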
LGR2 antag = Drosophila LGR2 receptor signaling inhibition. HEK293 LGR2, CRE-luciferase, bursicon-stimulated, 4 h. inhibition, % at 9.99 µM. actives 0.35% (n = 380,000);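 active = drop in luminescence signal, shown as inhibition above about 50% in the replicate tests, limit read from the data, passing the limit was not always enough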;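 also: agonist challenge used bursicon conditioned medium at about half maximal strength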
PGC1a acetyl inh = PGC1a acetylation modulation, inhibitor mode | U2OS PGC1a acetylation, AlphaScreen anti-acetyl-lysine; with virally co-expressed GCN5 acetyltransferase | inhibition, % at 15.6 µM | actives 0.17% (n = 350,000);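 active = every replicate shows inhibition of at least 40%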
PAX8 reporter = lowers PAX8-driven luciferase in RMG-I cells | RMG-I TPO-luciferase reporter, SteadyGlo, 24 h | actives 1.2% (n = 360,000) | inhibition, % at 12.6 µM | AID 652154;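 active = mean replicate inhibition at least 60% with every replicate also reaching 60%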;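 also: luciferase light reporting Pax8 driven TPO promoter activity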
LMP1 NFkB inh = reduces LMP1-driven NF-kappaB luciferase signal; LMP1-induced NF-kappaB luciferase reporter cells, luminescence; inhibition, % at 12.5 µM; actives 0.69% (n = 350,000); AID 504558; in the data active = inhibition above about 41%
Hits are given with their value; . = inactive; ? = inconclusive; / = no result given; ! = not confirmed by another sample.

SMILES	TRPM1 prom inh	EWS-Fli block	LGR2 antag	PGC1a acetyl inh	PAX8 reporter	LMP1 NFkB inh
C[C@H](CO)N1C[C@H](C)[C@@H](CN(C)C(=O)Nc2cccc3ccccc23)Oc2ccc(NS(=O)(=O)c3cn(C)cn3)cc2CC1=O	/	.	.	.	.	/
COc1cccc(NC(=O)N[C@H]2CC[C@@H](CC(=O)NCc3ccncn3)O[C@H]2CO)c1	/	.	.	.	.	/
Cc1noc(C)c1S(=O)(=O)N(C)C[C@H]1Oc2ccc(NC(=O)C3CCCCC3)cc2CC(=O)N([C@H](C)CO)C[C@H]1C	/	.	.	.	/	/
CCN(CC)CCNC(=O)c1ccc(NC(=O)c2cc(-c3ccco3)nc3ccccc23)cc1	70	/	.	.	.	.
CO[C@H]1CN(C)C(=O)c2cc(NS(=O)(=O)c3ccccc3)ccc2OC[C@H](C)N(Cc2ccccn2)C[C@H]1C	/	.	.	.	/	/
COc1ccc(-c2nnn(CC(=O)N(Cc3cccs3)C(C)C(=O)NC3CCCC3)n2)cc1OC (configuration not stated)	.	/	/	.	/	.
COc1ccc(CCNC(=O)Nc2ccc3c(c2)c(=O)n(C)n3Cc2ccc(F)cc2)cc1OC	/	.	.	.	.	/
O=C(Nc1ccc(C(F)(F)F)cc1)N1C[C@@H]2N[C@H](C1)C2c1ccc(-c2cccc(F)c2)cc1 (some centres not stated)	/	.	.	62!	88	/
Cc1ccnc(NC(=O)c2sc3ccccc3c2Cl)c1	.	/	87	/	.	61
C[n+]1c(-c2ccccc2)cc2c(=Cc3ccccc3)c3ccccc3n21	98	53	?	/	115	.
O=S(=O)(c1ccc(Cl)c(Cl)c1)c1snnc1-c1ccccc1	88	/	/	.	/	.
CNc1ccc(Br)cc(C(=O)/C=C/c2cccc(OC)c2OC)c1=O	.	/	/	.	/	.
COc1ccc(C(=O)O/N=C(\N)c2ccccc2)c(OC)c1	.	71	82	/	.	.
Cc1noc(C)c1NC(=O)N(C)C[C@H]1Oc2ccc(NC(=O)Cc3ccccc3)cc2CC(=O)N([C@@H](C)CO)C[C@H]1C	/	.	.	.	.	/
CSc1nc2nccc(/C=C\c3ccccc3)n2n1	.	/	/	50	63	.
CCNC(=O)C1CCCN(C(=O)c2cccc(Cl)c2)CC1 (configuration not stated)	/	.	.	.	.	/
O=C(N/N=C/c1ccc(Cl)cc1)c1cc(-c2cccnc2)nc2ccccc12	.	52	.	.	.	.
COc1cccc(C(=O)Nc2ccc3c(cc2=O)[C@@H](NC(C)=O)CCc2cc(OC)c(OC)c(OC)c2-3)c1	62	/	/	.	/	.
Cc1ccccc1NC(=O)CN1C(=O)C2C3CC(C(Br)C3Br)C2C1=O (configuration not stated)	.	.	.	/	63	.
COc1cc(CNc2ncnc3c2ncn3[C@H]2CN(Cc3ccc(-c4ccccc4)cc3)C[C@@H](CO)O2)cc(OC)c1OC	/	.	.	/	93.7	/
C=C(C)c1nc(Oc2ccccc2)nc(Oc2ccccc2)n1	?	.	.	.	97	.
COCC(=O)Nc1ccc2c(c1)[C@H]1C[C@H](CC(=O)N3CCN(C)CC3)O[C@H](CO)[C@H]1O2	/	.	.	.	.	/
CON(C)C(=O)CC1(CN(Cc2ccccc2)C(=O)OC(C)(C)C)CCCCC1	.	.	.	.	.	.
CN1CCN(CC(=O)Nc2cccc(S(=O)(=O)N(C)c3ccccc3)c2)CC1	.	.	/	.	.	74.0
C[C@H](CO)N1C[C@H](C)[C@@H](CN(C)S(=O)(=O)c2ccc(Cl)cc2)OCCCC[C@H](C)Oc2ccc(NS(=O)(=O)c3cccs3)cc2C1=O	/	.	.	.	80	/
Cc1noc(C)c1NC(=O)N(C)C[C@H]1Oc2c(NC(=O)Nc3ccc(C(F)(F)F)cc3)cccc2C(=O)N([C@@H](C)CO)C[C@@H]1C	/	.	.	.	/	/
CCOC(=O)c1cc2sccc2n1CC(=O)O	.	.	.	.	/	.
O=C(O)c1ccc(Nc2cc(Cl)c3nonc3c2[N+](=O)[O-])cc1	.	.	.	.	.	.
COc1ccc(NC(=O)c2cccc(NC(=O)c3ccccc3)c2)cc1	.	.	.	.	.	.
